MCF10A rereplic – DNA re-replication induction in MCF 10a cells | MCF 10A DNA re-replication, Hoechst nuclear intensity, 48 h | Potency, µM (highest dose often 46.1 µM), usual class: activators | 350,000 tested, 2.9% active; further: nearly all actives have a fitted effect of over 50% in size
SW480 rereplic – DNA re-replication induction in SW480 cells; SW480 DNA re-replication, Hoechst DNA content imaging, 48 h; Potency, µM (doses to about 46.1 µM), most hits filed as activators; 340,000 tested, 1.8% active; further: nearly all actives have a fitted effect of over 55% in size
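DNA re-replication was detected as more nuclei of elevated Hoechst intensity after 48 hr exposure to compound (23 nL pinned per well of 250 cells).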
KB-3-1 cytotox – kills parental KB-3-1 adenocarcinoma cells; KB-3-1 viability, CellTiter-Glo ATP luminescence, 72 h; Potency, µM (titrated, usually from 46.1 µM), hits mostly cytotoxic; 400,000 tested, 1.4% active; AID 1347075; further: nearly all actives have a fitted effect of over 60% in size
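Using CellTiter-Glo luminescence, growth of non-resistant KB-3-1 adenocarcinoma cells is assessed 72 h after pin-tool compound addition at 37 °C. Normalized responses across the concentration series yield fitted curves.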
HT1080 IDH1KD tx – HT-1080 IDH1 knockdown cell toxicity (counter line) | HT-1080 IDH1 knockdown viability, ATP luminescence, 48 h | Potency, µM (highest dose often 46.1 µM), actives largely listed as cytotoxic | 360,000 tested, 2% active
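Viability of IDH1-knockdown HT-1080 fibrosarcoma cells was assessed by CellTiter-Glo after 48 h at 37 °C with titrated compound; concentration-effect curves were classified by fit quality and response size.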
KB-V1 cytotox – KB-V1 MDR subline cytotoxicity; 400,000 tested, 3.4% active; AID 1347076; KB-V1 MDR cells viability, CellTiter-Glo, 72 h; Potency, µM (series often up to 46.1 µM), usual class: cytotoxic; further: nearly all actives have a fitted effect of over 60% in size
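Cytotoxicity toward P-gp-expressing KB-V1 cells was determined as loss of CellTiter-Glo luminescence after 72 h at 37 degrees C. Compounds were tested in quantitative HTS format across a concentration range, with curves fitted to normalized data.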
HT1080-NT tox – kills 2HG-producing HT-1080-NT fibrosarcoma cells. HT-1080-NT fibrosarcoma viability, CellTiter-Glo ATP luminescence, 48 h. Potency, µM (titrated, usually from 46.1 µM), usual class: cytotoxic. 360,000 tested, 1.6% active. AID 686970;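 further: NT is the 2HG producing partner of a matched IDH1 knockdown line; nearly all actives have a fitted effect of over 55% in size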
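Viability of the 2HG-overproducing fibrosarcoma line after 48 hours of compound exposure at 37 degrees C was determined by luminescence with CellTiter-Glo, and concentration-effect curves were then fitted and categorized.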
Each line names hits and unclear results; the compound was inactive in the other large screens. Hits are enriched below; roughly 8% of the tested compounds scored in any of these assays. The call rests on the fitted dose curve; in most records, active means well fitted curve in the direction sought with a large enough effect; inconclusive means small, poorly fitted or top-dose-only effect, or another doubt; inactive means no such curve, though single readings can be large; an effect the other way counts as inactive or inconclusive.

COc1ccccc1CO/N=C/c1cccn1-c1nccc(N(C)C)c1C#N	none
COc1ccccc1C1=NC(c2ccc(F)cc2)N=C1C (configuration not stated)	KB-3-1 cytotox 18µM, KB-V1 cytotox inconclusive
O=C(Oc1ccc(N(Cc2cccs2)C2=NS(=O)(=O)c3ccccc32)cc1)c1ccc(Cl)cc1	none
COc1cccc(CNC(=O)C2CCN(C(=O)c3cnn(-c4ccccc4)c3-n3cccc3)CC2)c1	none (no result: MCF10A rereplic, SW480 rereplic, HT1080 IDH1KD tx, HT1080-NT tox)
N#Cc1c(-c2cccc(Br)c2)cc(-c2ccco2)[nH]c1=O	MCF10A rereplic 7.31µM, SW480 rereplic inconclusive
Cc1[nH]c2ccccc2c1C(=O)CN1C(=O)C(=O)N(Cc2ccco2)C1=O	none
Cc1ccc2nc3c(cc(C(=O)NCCN4CCOCC4)c(=N)n3CCCN3CCOCC3)c(=O)n2c1	MCF10A rereplic inconclusive, SW480 rereplic 1.8µM
O=C(N=C1SC2CS(=O)(=O)CC2N1c1ccc(OC(F)(F)F)cc1)C1CC1 (configuration not stated)	none
CCOc1ccc(-n2cc(C(=O)NCc3ccco3)c3cc(OC)c(OC)cc3c2=O)cc1	MCF10A rereplic inconclusive, KB-3-1 cytotox 0.52µM
CCc1cccc2[nH]c3cc([N+](=O)[O-])ccc3c12	KB-3-1 cytotox inconclusive, KB-V1 cytotox 13µM
Cc1c(CNC2CCCCCC2)c(C(=O)O)c(C)n1Cc1ccc(F)cc1Cl	none (no result: MCF10A rereplic, SW480 rereplic, HT1080 IDH1KD tx, HT1080-NT tox)
O=C(C1CCCN(S(=O)(=O)c2cccc3nsnc23)C1)N1CCN(c2ccccc2F)CC1 (configuration not stated)	none (no result: MCF10A rereplic, SW480 rereplic, HT1080 IDH1KD tx, HT1080-NT tox)
CC(=O)c1ccc(NC(=O)CCCN2C(=O)/C(=C/C(C)=C/c3ccccc3)SC2=S)cc1	KB-3-1 cytotox inconclusive, KB-V1 cytotox 18.4µM
CCCOc1ccc(C2C(C(=O)c3ccco3)=C(O)C(=O)N2CCCn2ccnc2)cc1OC (configuration not stated)	KB-V1 cytotox inconclusive (no result: MCF10A rereplic, SW480 rereplic)
CC(C)C(=O)N1CCN(c2ccc(NC(=O)c3ccc(Br)o3)cc2)CC1	HT1080-NT tox inconclusive
CC(=O)c1cccc(N2C(=O)C3C4CCC(C4=C(C)C)C3C2=O)c1 (configuration not stated)	KB-V1 cytotox 18.4µM
CCOc1ccc(Br)cc1S(=O)(=O)Nc1ccc(NC(=O)c2ccccc2F)cc1	SW480 rereplic inconclusive, KB-3-1 cytotox inconclusive, KB-V1 cytotox inconclusive
Cc1cccc(C)c1OCC(O)Cn1c2ccccc2c2ccccc21 (configuration not stated)	MCF10A rereplic 21µM, SW480 rereplic inconclusive, KB-3-1 cytotox inconclusive, HT1080 IDH1KD tx inconclusive, KB-V1 cytotox inconclusive
COc1ccccc1CNC(=O)Cc1csc2nc(-c3ccccc3)cn12	none (no result: MCF10A rereplic, SW480 rereplic, HT1080 IDH1KD tx, HT1080-NT tox)
CCc1ccc(S(=O)(=O)c2c[nH]c3cc(OC)c(OC)cc3c2=O)cc1	none (no result: MCF10A rereplic, SW480 rereplic, HT1080 IDH1KD tx, HT1080-NT tox)
CCCCOCC(O)Cn1c(C)nc2ccccc21 (configuration not stated)	KB-V1 cytotox inconclusive
COc1cc(C(c2c(C)[nH][nH]c2=O)c2c(C)[nH][nH]c2=O)ccc1OC(=O)c1cccc([N+](=O)[O-])c1	KB-V1 cytotox inconclusive
COC(=O)c1ccc(N2CCN(c3ccccc3)CC2)c(N)c1	none
O=C(c1cccc(N2C(=O)C3C4C=CC(C4)C3C2=O)c1)N1CCN(c2ccc(F)cc2)CC1 (configuration not stated)	none
Cc1ccc(-c2noc(-c3cccnc3NCc3ccc(Cl)cc3)n2)cc1	none (no result: MCF10A rereplic, SW480 rereplic, HT1080 IDH1KD tx, HT1080-NT tox)
CC(=O)c1cccc(NC(=O)C2Cc3c(-c4ccccc4Oc4ccccc4)ccnc3O2)c1 (configuration not stated)	HT1080 IDH1KD tx inconclusive, KB-V1 cytotox inconclusive, HT1080-NT tox inconclusive (no result: MCF10A rereplic, SW480 rereplic)
COc1ccc(/C=N/Nc2cc(N3CCCC3)nc(N3CCCC3)n2)cc1	MCF10A rereplic 18µM, SW480 rereplic 9.2µM, KB-3-1 cytotox inconclusive, HT1080 IDH1KD tx 16µM, KB-V1 cytotox inconclusive, HT1080-NT tox 13µM
O=C1C=C(Nc2ccc(O)cc2)C(=O)c2ccccc21	MCF10A rereplic inconclusive, SW480 rereplic inconclusive, KB-3-1 cytotox inconclusive, HT1080 IDH1KD tx 20.6µM, KB-V1 cytotox inconclusive, HT1080-NT tox 25.9µM
Cn1nc(C(F)(F)F)c(/C=N/OC(=O)c2ccccc2)c1SCc1ccc(Cl)cc1	MCF10A rereplic inconclusive, KB-V1 cytotox 18µM
O=S1(=O)N=C(Oc2ccccc2C(F)(F)F)c2ccccc21	KB-V1 cytotox inconclusive (no result: MCF10A rereplic, SW480 rereplic, HT1080 IDH1KD tx, HT1080-NT tox)
Cc1ccccc1CN1C(=O)c2ccccc2C1c1nnnn1-c1ccc2c(c1)OCCO2 (configuration not stated)	KB-3-1 cytotox 2.91µM, HT1080 IDH1KD tx 3.26µM, KB-V1 cytotox 5.8µM, HT1080-NT tox 3.66µM (no result: MCF10A rereplic, SW480 rereplic)
CC(=O)Nc1ccc(-c2ccnc3c2CC(C(=O)Nc2cccc(N(C)C)c2)O3)cc1 (configuration not stated)	HT1080 IDH1KD tx 12µM, HT1080-NT tox inconclusive (no result: MCF10A rereplic, SW480 rereplic)
CC(C)(C)OC(=O)N1CCC(c2c(C(=O)NC3CCN(Cc4ccccc4)CC3)cnn2-c2cccc(F)c2)CC1	none (no result: MCF10A rereplic, SW480 rereplic, HT1080 IDH1KD tx, HT1080-NT tox)
COc1cccc2c1C(=O)c1c(O)c3c(c(O)c1C2=O)C[C@@](O)(C(=O)CO)C[C@@H]3O[C@H]1C[C@H](N)[C@H](OC2CCCCO2)[C@H](C)O1 (some centres not stated)	KB-3-1 cytotox inconclusive, KB-V1 cytotox inconclusive (no result: HT1080 IDH1KD tx, HT1080-NT tox)
CCCN1CC=C2C(C#N)=C(N)C(C#N)(C#N)C(c3cccc(OC)c3OC)C2C1 (configuration not stated)	KB-V1 cytotox inconclusive
Oc1ccc(/C=N/Nc2nccnc2Cl)cc1	KB-3-1 cytotox 16µM, HT1080 IDH1KD tx 26µM, KB-V1 cytotox inconclusive, HT1080-NT tox 16µM
CCCCn1cnc2c(SCc3ccccc3Cl)nc(N)nc21	MCF10A rereplic 16.4µM, SW480 rereplic inconclusive
Cc1cccc(-n2c(SCC(=O)c3c(N)n(C4CC4)c(=O)[nH]c3=O)nnc2N2CCOCC2)c1	KB-V1 cytotox inconclusive
O=C(CCCN1C(=O)/C(=C\c2cccs2)SC1=S)Nc1ccc(C(=O)O)cc1	none
Cc1cc(C(=O)CN2C(=O)C(=O)N(Cc3ccco3)C2=O)c(C)n1CCc1ccc(F)cc1	MCF10A rereplic inconclusive, SW480 rereplic inconclusive, KB-3-1 cytotox 18µM, HT1080 IDH1KD tx inconclusive, KB-V1 cytotox 15µM, HT1080-NT tox inconclusive
COc1ccc(-c2csc(NC(=O)C3CCN(c4ncnc5sc(C)c(C)c45)CC3)n2)cc1OC	MCF10A rereplic inconclusive, KB-3-1 cytotox inconclusive, HT1080 IDH1KD tx inconclusive, HT1080-NT tox 5.8µM

Bioassay records (PubChem BioAssay)
